A selection: hits, their analogues and other compounds. The true share with any hit is near 4.7%.
D1 antag: human D1 dopamine receptor antagonism | hit rate 3.2% among 360,000 | AID 504652 | P21728 | activity change, negative = inhibition, % at 10 µM | HEK293 TREx D1 cells, calcium flux, dopamine EC80; active compounds read low; in the data active means activity change below about -30%
Target sequence (P21728 whole entry, looked up): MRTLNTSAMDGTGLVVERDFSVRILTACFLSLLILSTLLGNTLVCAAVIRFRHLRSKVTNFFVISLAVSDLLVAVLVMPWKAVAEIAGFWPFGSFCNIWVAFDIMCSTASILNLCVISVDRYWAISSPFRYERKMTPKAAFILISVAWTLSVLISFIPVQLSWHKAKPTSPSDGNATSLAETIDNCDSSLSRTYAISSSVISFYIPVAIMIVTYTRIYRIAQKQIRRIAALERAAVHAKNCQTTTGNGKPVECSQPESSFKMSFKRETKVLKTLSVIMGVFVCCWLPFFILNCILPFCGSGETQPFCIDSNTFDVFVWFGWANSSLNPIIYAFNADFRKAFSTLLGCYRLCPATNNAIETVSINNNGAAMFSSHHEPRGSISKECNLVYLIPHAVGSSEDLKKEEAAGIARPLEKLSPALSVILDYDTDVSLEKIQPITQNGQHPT
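Tetracycline-induced HEK293 Trex D1 cells, force-coupled to calcium, dye-loaded; compounds added and read 180 s, then EC80 dopamine added and calcium flux tracked kinetically another 180 s.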
D1 potentiator: potentiators of human D1 dopamine receptor. P21728. HEK293 TREx D1 cells, calcium flux, dopamine EC20 potentiation. potentiation, % at 10 µM. hit rate 0.036% among 360,000; in the data active means potentiation above about 30%
TRHR PAM: TRH receptor (human) allosteric enhancement | P34981 | TRHR cells, fluo-8 calcium fluorescence, EC20 TRH enhancement | enhancement, % at 2 µM | hit rate 0.66% among 360,000 | AID 493056; in the data active means enhancement above about 30%
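TRHR-expressing cells loaded with fluo-8 calcium dye were read kinetically (ex 480/em 530) during compound addition, then stimulated with an EC20 of TRH (10 nM final). Enhancement of the Gq-mediated intracellular calcium response was scored.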
TRHR ag: activates the human TRH receptor. hit rate 0.18% among 360,000. TRHR cells, calcium flux fluo-8, FDSS agonist mode. AID 493084. activation, % at 2 µM. P34981
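Steps: seed TRHR cells overnight; add fluo-8 no-wash Ca dye, RT 30 min–1.5 h; record 10 s baseline; pin-transfer compounds; monitor fluorescence 1 cycle/s for the agonist window. Calcium increases flag candidate agonists.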
D1 agonist: human D1 receptor agonism. hit rate 1% among 360,000. activation, % at 2 µM. P21728. HEK293 T-REx D1 cells, calcium flux, agonist mode
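Inducible HEK293 T-REx D1 cells, force-coupled to calcium signalling, were plated at 4000 cells/well with tetracycline and held overnight at 30 C. After no-wash calcium dye loading, compound-evoked calcium rise over 180 s flagged agonists.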
Numbers stand for hits; - = inactive; . = no result shown; ! = a repeat was not active. Unless noted, no stated cut-off is given here; in the data, active means activation above about 30%; inactive means the rest.

SMILES	D1 antag	D1 potentiator	TRHR PAM	TRHR ag	D1 agonist
COc1ccc(NC(=O)CSc2nc(-c3ccccc3)[nH]c2-c2ccccc2)cc1OC	-	-	-	-	-
COc1ccccc1CNC(=O)C(=O)NCC(c1cccnc1)N1CCN(c2ccccc2)CC1 (stereo unspecified)	-	-	-	-	-
C=Cc1ccc(Cn2c(C(=O)O)c(CNCc3ccccc3)c3ccc(C)cc32)cc1	-	-	-	-	-
Cc1cccc(/C=N/NC(=O)C2CCCNC2=O)c1 (stereo unspecified)	-85	-	-	-	-
CCN(C(=O)c1cn(-c2ccc(OC)cc2)c(=O)c2ccccc12)c1cccc(Cl)c1	-	-	-	-	-
Cc1nc(Cl)c2c(n1)NC1=C(O2)C(=O)CCC1	-	-	-	-	37.9
CCOC(=O)c1sc(NC(=O)c2nc3nc(C)cc(C(F)F)n3n2)c(C(=O)OC(C)C)c1C	-	-	-	-	-
COc1ccc(OCC(=O)Nc2cccc(-c3nc4ccccc4s3)c2C)cc1	-	-	-	-	35
c1ccc2c(c1)OC(CCCN1CCCCC1)c1ccccc1S2 (stereo unspecified)	-85	-	-	-	-
CCOc1ccccc1/C=C/c1onc(C)c1S(=O)(=O)N1CCC(C(=O)N2CCCCC2)CC1	-	-	-	-	-
Cc1ccc(OCCCC(=O)N2CCN(S(=O)(=O)c3cccc(F)c3)CC2)cc1	-33.1	-	-	-	-
Cc1ccc(Nc2nc(N)nc(N)c2S(=O)(=O)c2ccccc2)cc1	-	-	-	-	-
CC(C)CCNC(=O)COC(=O)c1cc(Br)c(Br)s1	-	-	-	-	-
Nc1nc(-c2ccccc2)nn1C(=O)c1ccco1	-34	-	-	-	-
CC(C)CC(C(=O)O)C(C)CC(=O)Nc1ccn(-c2ccccc2)n1 (stereo unspecified)	-	-	-	-	-
Cc1ccc(NC(=O)C2CCN(C(=O)OC(C)(C)C)CC2)cc1S(=O)(=O)N1CCCCC1	-38	-	-	-	-
COC(=O)c1c(C)n(-c2ccc(C)cc2)c2ccc(O)cc12	-61.7	-	-	-	-
Cn1cccc1/C=C(\C#N)C(N)=S	-	-	-	-	-
CCc1ccc(-n2c(=O)c3cccnc3n2CC(=O)Nc2ccccc2C(F)(F)F)cc1	-44.0	-	-	-	-
O=C(O)CC(c1cccc(C(F)(F)F)c1)N1CCS(=O)(=O)CC1 (stereo unspecified)	-35.4	-	-	-	-
C#CCOCCOCCOCCNc1nc(N2CCN(C(=O)CCCCCCCCCCNC(=O)[C@H](CCCCN)n3cc(C)nn3)CC2)nc(N2CCN(C(=O)CCCCCCCCCCNC(=O)[C@@H]([C@H](C)CC)n3cc(CCCCCN)nn3)CC2)n1	-	39.5	-	-	-
Cc1cc(NS(=O)(=O)c2ccc(NC(=O)/C=C/c3ccc(C)o3)cc2)nc(C)n1	-	-	-	-	-
CCc1ccc2oc(-c3ccc(C)c(NC(=O)Cc4ccccc4)c3)nc2c1	-	-	-	-	-
[O-][N+]1=c2ccc(Nc3ccccc3)cc2=NC12CCCCC2	-55	-	-	-	-
COc1ccc(CCCc2nnc(SCC(=O)Nc3ccccc3F)o2)cc1C	-	-	-	-	-
SMILES	D1 antag	D1 potentiator	TRHR PAM	TRHR ag	D1 agonist
CC(=O)N1CCc2cc(Br)cc(S(=O)(=O)CCC(=O)NCc3ccc(F)cc3)c21	-	-	-	-	-
CCOc1ccc(CNC(=O)C2CCN(C(=O)N3CC(C)Oc4ccccc43)CC2)cc1 (stereo unspecified)	-38.0	-	-	-	-
CC(=O)Nc1cccc(C(=O)OCc2ccc(C(=O)Oc3ccc(Cl)cc3)cc2)c1	-32	-	-	-	-
CC(C)OCCCNC(=O)c1cn(C)c2ccc(S(=O)(=O)N3CCCCCC3)cc2c1=O	-34.2	-	-	-	-
Cc1ccc(-n2c(SCC(=O)OC(C)C)nnc2-c2ccncc2)cc1	-	-	-	-	38
O=C(NCCCN1CCOCC1)c1ccc(CS(=O)(=O)Cc2ccccc2Cl)o1	-45	-	-	-	-
COc1ccc(NC(=O)Cn2nc3c(cc2=O)CCCC3)cc1Cl	-	-	-	-	-
CCOc1ccc(NC(=O)Cn2ccn(-c3ccc(F)c(F)c3)c(=O)c2=O)cc1	-	-	-	-	-
CCOc1ccc(S(=O)(=O)Nc2ccc(C(=O)NCC(c3ccco3)N3CCCCC3)cc2)cc1 (stereo unspecified)	-	-	-	-	32.8
Cc1noc2ncnc(N3CCN(c4cccc(Cl)c4)CC3)c12	-33.9	-	-	-	-
COc1ccc(N2CCN(C(=O)c3nc(-c4ccc(Cl)cc4)n4c3CCCCC4)CC2)cc1	-	-	-	-	-
CCC(C(=O)Nc1nnc2n1CCS2)c1ccccc1 (stereo unspecified)	-	-	-	-	-
Cc1cc(C)c2cc3c(N)c(C(=O)N4CCc5ccccc5C4)sc3nc2c1	-	-	-	-	-
Cc1nn(CCCC(=O)NCCc2ccccc2)c(=O)c2nn(-c3ccccc3)c(C)c12	-36	-	-	-	-
O=C(NNC(=S)NC(=O)c1ccccc1)c1cccc([N+](=O)[O-])c1	-	-	-	-	-
O=[N+]([O-])c1ccc(CN2CCSCC2)cc1	-33	-	-	-	-
Cc1cc(OCc2cc(C(=O)NCC3(C)COC3)no2)cc(C)c1Cl	-41.4	-	-	-	-
Cc1ccsc1CCNC(=O)C1CCC(=O)N(CCc2cccc(F)c2)C1 (stereo unspecified)	-37	-	-	-	-
COc1ccc(CN2CCC(C(=O)c3ccc(F)cc3)CC2)cc1	-46	-	-	-	-
O=C(NCc1ccco1)C1CCN(C(=O)c2ccc([N+](=O)[O-])cc2)CC1	-45	-	-	-	-
COc1ccc(S(=O)(=O)N(C)c2ccc(C(=O)Nc3cccnc3)cc2)cc1OC	-	-	-	-	-
Cc1cccc(NC(=O)CN2C(=O)c3cccc4cccc2c34)c1C	-	-	-	-	-
Cc1ccc(S(=O)(=O)c2nnn(CC(=O)Nc3ccccc3C)c2N)cc1C	-	-	-	-	-
O=C(CNC(=O)c1ccccc1)OC(C(=O)Nc1ccc2c(c1)OCO2)c1ccccc1 (stereo unspecified)	-	-	-	-	-
CCOc1ccc(Nc2cc(C)nc3nc(Cc4ccc(Cl)cc4)nn23)cc1	-	-	-	-	-
COc1ccc(S(=O)(=O)c2c(Nc3cccc(C)c3C)sc(C(=O)c3ccccc3)c2N)cc1	-	-	-	-	37.9
COc1ccccc1NC(=O)Cn1cc(S(=O)(=O)Cc2ccccc2)c2ccccc21	-	-	-	-	-
Cc1cc(-c2ccc(C)c(S(=O)(=O)Nc3cccc(CN4CCCC4)c3)c2)on1	-61	-	-	-	-
CCOc1ccc(CCNC(=O)Cn2nc(CC)n3c(cc4sccc43)c2=O)cc1	-	-	-	-	-

Source: PubChem
